MARV entry inh: Marburg virus entry inhibition; actives 1.8% (n = 300,000); Potency, µM (highest dose often 37.8 µM), inactives show at the top dose activity change, negative = inhibition, actives largely listed as inhibitors; AID 540276; Marburg virus pseudotyped entry inhibition, cell reporter; calls by dose curve; tested in HEK293 cells; further: potency means the concentration at half of the fitted maximal effect
HCV inh: inhibitors of hepatitis C virus infection; AID 651820; Potency, µM (titrated, usually from 41.8 µM), inactives show at the highest dose activity change, negative = inhibition, usual class: inhibitors; actives 3.4% (n = 340,000); Huh7.5.1 HCVcc-Cre infection, luciferase reporter, 44 h; active means well fitted inhibition curve with a large enough effect; inconclusive means small, poorly fitted or top-dose-only effect, or another doubt; inactive means no such curve, though single readings can be large or run the other way; further: potency means the concentration at half of the fitted maximal effect
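HCVcc-Cre virus at an moi near 0.5 was added right after compound to cells cultured 4 h from seeding (1,000 cells/well). Luciferase activity was determined 44 h later, 15 min after substrate addition at RT.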
LASV entry inh: blocks Lassa virus binding to or entry into cells; Lassa virus pseudotype entry inhibition, cell reporter; Potency, µM (titrated, usually from 37.9 µM), inactives show top-dose activity change, negative = inhibition, actives largely listed as inhibitors; actives 1.2% (n = 300,000); AID 540256; calls by dose curve; tested in HEK293 cells; further: potency means the concentration at half of the fitted maximal effect; nearly all actives have a fitted effect of over 50% in size
HCMV antiviral: inhibitors of human cytomegalovirus; HFF cells, HCMV-luciferase reporter, 72 h; stronger effect = lower value; activity change, negative = inhibition, % at 57.5 µM; actives 4.5% (n = 410,000); in the data active means activity change below about -60%; inconclusive means no clear call, values can overlap the other calls; inactive means above about -39%
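Human foreskin fibroblasts infected with luciferase-reporter HCMV at MOI 1 PFU/cell, compounds at two doses. Luciferase measured 72 h post infection; normalized to buffer-only basal and Salinomycin (10uM) controls.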
VACV mCherry inh: inhibitors of vaccinia virus infection (mCherry reporter signal); Vaccinia virus mCherry reporter infection, fluorescence; Potency, µM (doses to about 36.5 µM), for the others: top-dose activity change, negative = inhibition, actives largely listed as inhibitors; actives 0.63% (n = 310,000); AID 720579; calls by dose curve; tested in A549 cells; further: potency means the concentration at half of the fitted maximal effect; nearly all actives have a fitted effect of over 35% in size
VACV Venus inh: vaccinia inhibition (Venus reporter) | Vaccinia virus Venus reporter expression, fluorescence | Potency, µM (doses to about 36.5 µM), for the others: at the highest dose activity change, negative = inhibition, usual class: inhibitors | AID 720580 | actives 0.46% (n = 330,000); calls by dose curve; tested in A549 cells; further: potency means the concentration at half of the fitted maximal effect; nearly all actives have a fitted effect of over 30% in size
Active calls of the source: *; i = inactive; ? = inconclusive; . = no result shown; [ ] = another dose, or the depositor's remark. An excerpt weighted towards active compounds, which were near 7.8% of everything screened. On the % scale 0 is the no-effect control and ±100 the full control effect.

SMILES	MARV entry inh	HCV inh	LASV entry inh	HCMV antiviral	VACV mCherry inh	VACV Venus inh
CCC(=O)N1CCc2cc(Br)cc(S(=O)(=O)CCC(=O)N3CCN(c4cccc(C(F)(F)F)c4)CC3)c21	?	.	?	-6.0	i	-17.0%
N#Cc1nc(COc2ccccc2)oc1N1CCCC1	?	-4.2%	4.6%	-13.6	-10.9%	-2.7%
CCOC(=O)C1(CCc2ccccc2)CCN(C2Cc3ccccc3C2)CC1	-20.2%[46.1 µM]	-26.9%	-11.8%	-4.5	-11.8%	-4.3%
CCOc1ccccc1NC(=O)Cn1c(=O)n(-c2ccc(C)cc2)c(=O)c2c1cnn2C	21.0%[46.1 µM]	.	-16.8%[46.1 µM]	13.0	-4.2%	8.2%
CC(C)OCCCn1c(SCc2cccc(Br)c2)nc2c(sc3ccccc32)c1=O	.	.	0.0%[46.1 µM]	-4.1	-3.6%	-2.1%
O=C(O)c1ccc(C2NCC(c3ccccc3Cl)c3c2[nH]c2ccccc32)cc1 (stereo not drawn)	?	-6.0%	21.0%	-15.9	-0.7%	-4.5%
COc1ccc(C(=O)/C=C/c2cn(CC(O)CN3CCc4ccccc43)c3ccccc23)cc1OC (stereo not drawn)	?	.	?	-63.7*	?	-19.5%
COc1ccc(C(=O)Nc2cc3c(cc2OC)CCCC3)cc1Br	?	?	32.4%	-17.5	i	-15.4%
Cc1ccc(-n2cnc3scc(-c4cccs4)c3c2=O)cc1	-13.8%	11.2µM*	-1.1%	21.2	-14.5%	-22.9%
Cc1cccc(-c2cnc(C)nc2C2CCCN(C(=O)c3cccc(Cn4cccn4)c3)C2)c1 (stereo not drawn)	.	.	.	.	-7.7%	1.0%
COc1ccc(N2CCN(C(=O)C3CCN(Cc4nc(-c5ccc(Cl)cc5)oc4C)CC3)CC2)cc1	?	.	13.4%[46.1 µM]	-2.8	-12.7%	-12.0%
N#Cc1c2ccc(OCC(N)=O)cc2n2ccccc12	.	12.6µM*	.	-14.4	.	.
CCNC(=S)N=Nc1c(O)[nH]c2ccc(C(C)C)cc12	-23.3%	?	3.55µM*	-65.8*	?	?
Cc1c(Br)cc(C(=O)N2CCN(CCO)CC2)c(C)c1C	-6.4%	19.8%	-9.2%	-101.4*	.	.
Cc1ccc2c(c1C)NC(=O)CC2c1ccc(Cl)cc1Cl (stereo not drawn)	-20.8%[46.1 µM]	.	-0.3%[46.1 µM]	-14.1	-24.8%	-24.1%
Cc1cc(C)c[n+](CC(=O)c2cc3ccccc3oc2=O)c1	3.6%	0.9%	18.0%	-98.4*	-9.3%	-5.7%
O=c1[nH]nc(Sc2ncnc3sccc23)n1CCc1ccccc1	?	-28.7%	?	-95.3*	.	.
CCOC(=O)C1CCN(C(=O)COc2cccc(C)c2)CC1	0.6%	5.6%	5.5%	-2.6	3.98µM*	-9.1%
O=C(Nc1nc2ccccc2n1CCN1CCOCC1)c1ccc(Cn2cc([N+](=O)[O-])cn2)o1	?	-12.1%	?	-9.8	-16.7%	-18.6%
CN(c1ccc(OCC(=O)N2CCN(c3ccc(F)cc3)CC2)cc1)S(=O)(=O)c1cccs1	8.91µM*	3.55µM*	?	-38.0	-7.1%	-15.2%
O=C(O)c1ccc(Cl)c(N2C(=O)Nc3ccccc3N2O)c1	.	-4.7%	.	-61.0*	-1.6%	-6.2%
Cc1cc(N2CCN(Cc3cn(C)nc3-c3cccc(Cl)c3)CC2)cc(C)n1	?	7.08µM*	?	?	-29.8%	-28.4%
COC(=O)c1ccc(C(=O)OC)c(NC(=O)CN2CCN(c3ccccc3)CC2)c1	9.2µM*	-22.3%	?	-15.1	-9.0%	-1.4%
CCc1ccc(NC(=O)C(C)OC(=O)c2c(C)nn(Cc3ccccc3)c2Cl)cc1 (stereo not drawn)	-22.6%[46.1 µM]	11.2µM*	?	-23.9	i	-2.9%
N#Cc1c(SCC(=O)O)nc(-c2ccccc2)c2c1CCCC2	9.8%	8.2%	-3.0%	-13.4	-23.9%[1.46 µM]	-14.8%
SMILES	MARV entry inh	HCV inh	LASV entry inh	HCMV antiviral	VACV mCherry inh	VACV Venus inh
O=C(O)c1ccccc1C(=O)N1CCN(c2ncccn2)CC1	-2.3%[46.1 µM]	13.1%	1.8%[46.1 µM]	-0.4	i	-10.0%
CCOCCCNC(=O)c1cc(Cl)c(NC(=O)C2=C(C)OCCS2)cc1OC	6.1%[46.1 µM]	?	?	-80.1*	-27.2%	-24.8%
COc1cccc(C2C(C(=O)Nc3ccccc3OC)=C(C)Nc3nc(-c4ccco4)nn32)c1 (stereo not drawn)	-11.4%[46.1 µM]	.	?	11.6	-2.3%	-6.1%
Cc1ccc(S(=O)(=O)N2CCOCC2)cc1C(=O)OCC(=O)c1ccc[nH]1	.	11.2µM*	.	-11.7	.	.
NC(=O)c1c(NC(=O)c2cccs2)sc2c1CCCCCC2	?	10µM*	?	8.7	?	-27.0%
CN(C)S(=O)(=O)c1ccc(C(=O)NCc2ccco2)cc1	-2.1%[46.1 µM]	2.8%	-5.0%[46.1 µM]	-4.0	-4.4%	-9.8%
COc1cc(-c2ccc3oc(-c4ccsc4)cc3c2)cc(OC)c1OC	.	-11.6%	.	-17.6	?	14.1µM*
C=CCC[C@@H](Cc1ccc(F)cc1)C(=O)OC[C@@H](NC(=O)[C@@H](CC=C)CC(=O)N(CCO)Cc1ccccc1)c1ccccc1	.	?	.	-101.1*	?	?
Cc1ccc(-c2cc(-c3ccccc3O)nc(N/N=C/c3cccnc3)n2)cc1	-13.3%	0.562µM*	-21.5%	?	-14.3%	4.9%
COc1ccc(CCNC(=O)c2cc3c(-c4ccc(OC)c(OC)c4)nn(C)c3s2)cc1OC	?	.	?	-37.3	-12.2%	-11.7%
COc1cccc(C2CC(c3ccc(Br)cc3)=NN2C(=O)c2ccncc2)c1OC (stereo not drawn)	?	?	?	-11.3	14.1µM*	?
O=C(NCC(O)c1ccccc1)c1ccc(Cl)c(S(=O)(=O)N2CCCCC2)c1 (stereo not drawn)	-22.2%[46.1 µM]	10µM*	-24.1%[46.1 µM]	?	-27.5%	-26.2%
COC(=O)c1c(NC(=O)/C=C/C(=O)O)sc(C)c1-c1ccc(C(C)C)cc1	-15.9%[46.1 µM]	3.6%	5.62µM*	?	-14.4%	-26.3%
N#CC1=C(N)n2c(s/c(=C\c3cccs3)c2=O)=C(C#N)C1c1cccs1 (stereo not drawn)	.	0.501µM*	.	27.0	i	6.8%
COCCN(CCOC)Cc1cc(=O)oc2ccc3ccccc3c12	.	.	?	5.2	10.7%	11.2%
COc1cc(O)ccc1CN1CCc2nnc(C(C)NC(=O)c3cc(F)ccc3F)n2CC1 (stereo not drawn)	.	.	.	.	i	-10.4%
COc1cc(=O)n2c(c1C(=O)N(C)Cc1cscn1)CCN(C(=O)c1ccc(C)c(C)c1)CC2	.	.	.	.	-12.7%	-3.8%
COc1ccc(C)cc1NC(=O)CSc1nc(=O)n(Cc2ccccn2)c2c1CCC2	.	.	12.6%[46.1 µM]	-11.6	-17.0%	-25.3%
O=C(c1ccccc1)c1coc2c1C(=O)c1ccccc1C2=O	?	-0.2%	.	72.2	-9.8%	-6.2%
Cc1cc(SCC(=O)c2ccc(Br)cc2)cc(C)[o+]1	.	.	.	.	-16.1%	-10.7%
NCCCCNS(=O)(=O)c1cccc2c(Cl)cccc12	3.98µM*	.	.	.	.	.
